Data published in article PMC12864922, “TDP-43 directly inhibits mRNA accumulation in neurites through modulation of mRNA stability”.
In all, about 9,900 sequences were measured (“r (bound/input frequency ratio)”: median about 0.7, highest 2% from about 6.5 on). Shown is part of a subset that was picked to be rich in the highest values.

B1: ENSMUSG00000058297.9|Spock2|197:201;205:218;227:238;252:258 (ssRNA)
RNA: GGGAGUUCUACAGUCCGACGAUCGCUUCGAUAUCCGCAUGCUAGGAGGAGGAGGGUGAGGCGGGUGAGGCAGAUGAUGGAGGCUACAUCUGGUAGAUAGCCCUCGACGGCCUCGGCAGGCCAGGGUGCCGACGGCCAGAAAGACAGGCCAGAAGAGACCUGGACAACAGCAGGCAACUUAGCAAAUGGAUCCGGAAGUCAGUGCGGAGGACCCUGGCUCCAGUGGGGGAGGACUGGGGACACACGCUACACACAUACACACAUAUGAGAACACACACAUACAUGUGAGAUGUGACACACACAUCUCUUGCGGUCGCACUAGUGUGGAAUUCUCGGGUGUCAAGG
B2: ENSMUSG00000058297.1|Spock2 (ssRNA)
RNA: GGGAGUUCUACAGUCCGACGAUCGCUUCGAUAUCCGCAUGCUAGGAGGAUGAGGAAGAAAAGGAGACAGAAGAGGCAGGGGAGGAGGCCGAGGAGGAGGAGGGUGAGGCGGGUGAGGCAGAUGAUGGAGGCUACAUCUGGUAGAUAGCCCUCGACGGCCUCGGCAGGCCAGGGUGCCGACGGCCAGAAAGACAGGCCAGAAGAGACCUGGACAACAGCAGGCAACUUAGCAAAUGGAUCCGGAAGUCAGUGCGGAGGACCCUGGCUCCAGUGGGGGAGGACUGGGGAGUGUGGCUUGUGUGUACUCUUGCGGUCGCACUAGUGUGGAAUUCUCGGGUGUCAAGG
B3: ENSMUSG00000058297.7|Spock2 (ssRNA)
RNA: GGGAGUUCUACAGUCCGACGAUCGCUUCGAUAUCCGCAUGCUAGGAGGAGGCCGAGGAGGAGGAGGGUGAGGCGGGUGAGGCAGAUGAUGGAGGCUACAUCUGGUAGAUAGCCCUCGACGGCCUCGGCAGGCCAGGGUGCCGACGGCCAGAAAGACAGGCCAGAAGAGACCUGGACAACAGCAGGCAACUUAGCAAAUGGAUCCGGAAGUCAGUGCGGAGGACCCUGGCUCCAGUGGGGGAGGACUGGGGAGUGUGGCUUGUGUGUAUGUGUGAUAUGAGAUGUGUGUGUAUGAUGUGAGAUGCUCUUGCGGUCGCACUAGUGUGGAAUUCUCGGGUGUCAAGG
B4: ENSMUSG00000031028.199|Tub (ssRNA)
RNA: GGGAGUUCUACAGUCCGACGAUCGCUUCGAUAUCCGCAUGCUAACCUGCUAGGGUCUAUUCUGCAUGUCCUUUCUCUUCCCAGUUCCAGAGAUGAAACCCCUCCGAGUUAAUGUAUAAGGUUGGAAACCUUUCAGUAGGGAAUCAGGCAGUUCCCUGUUGAAAGUUGUCUGAGUUUUUGCACACCAUUCUGAUCUGAUGUGGCCUGUGCCUGGCUCCUCUAUGAGGACUUCGAGCUGUGCACAGACCUUAGCAGGACCACUGCACACUUUGUGUCUGUGUGACAGGCAGCCCAAGGGUUCUGGCUCUUGCGGUCGCACUAGUGUGGAAUUCUCGGGUGUCAAGG

These binders were tested against TDP-43 (Homo sapiens, UniProt Q13148 1-414) (assay: RNA Bind-n-Seq with designed 260-mer pool; 25 mM Tris-HCl, 150 mM KCl, 3 mM MgCl2, BSA (printed 500 mg/mL), 20 units/mL SUPERase IN; pH not stated; 500 nM RNA pool, 1 h, 4 C; TDP-43 5, 50, 500 nM; high values mean tight binding). Conditions: protein: recombinant; tags: SBP (GST cleaved off with PreScission; pGEX-GST-SBP).
TDP-43, sequence (Q13148 whole entry): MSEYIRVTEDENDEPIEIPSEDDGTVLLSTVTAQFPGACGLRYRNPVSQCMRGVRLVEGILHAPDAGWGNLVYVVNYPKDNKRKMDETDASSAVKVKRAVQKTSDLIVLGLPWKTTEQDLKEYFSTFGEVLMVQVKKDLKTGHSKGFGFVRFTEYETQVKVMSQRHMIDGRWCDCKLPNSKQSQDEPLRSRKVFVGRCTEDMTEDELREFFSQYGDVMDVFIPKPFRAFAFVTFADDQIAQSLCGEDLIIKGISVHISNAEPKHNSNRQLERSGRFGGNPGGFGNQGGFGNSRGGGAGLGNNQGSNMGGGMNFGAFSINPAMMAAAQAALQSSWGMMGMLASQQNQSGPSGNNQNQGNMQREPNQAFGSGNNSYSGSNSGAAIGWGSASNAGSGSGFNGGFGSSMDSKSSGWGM
Method in brief: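 Streptavidin beads captured recombinant SBP-tagged TDP-43 at 5, 50 or 500 nM, and the beads were incubated for 1 h at 4 °C with 500 nM of an in vitro-transcribed pool of 260-nt 3′ UTR oligos in 25 mM Tris-HCl, 150 mM KCl, 3 mM MgCl2, BSA and SUPERase IN. After washing, bound RNA was eluted with biotin, reverse transcribed, PCR-amplified and sequenced. Binding is reported as R, the mapped-read-normalized abundance of each oligo in the bound sample divided by its abundance in the input. Two independent protein batches served as duplicates.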

Row | Binder | binding signal
1 | B1 | 2.81 R (bound/input frequency ratio)
2 | B2 | 3.54 R (bound/input frequency ratio)
3 | B3 | 5.88 R (bound/input frequency ratio)
4 | B4 | 1.55 R (bound/input frequency ratio)
